In PubChem BioAssay one finds outcome data, which are given here for 40 compounds.

For some assays here: Measured potencies and affinities stand elsewhere. Active and inactive are the calls of the source. How the calls were made is not given here.

The target of the first assay is Plasmodium falciparum protein kinase 6 (PK6, PF3D7_1337100) (UniProt Q8IDW1). The assay can be described thus: PfPK6 kinase inhibitors, biochemical, TCAMS library (AID 1159586). Conditions: recombinant PfPK6, Kinase-Glo ATP depletion luminescence.
Sequence of Plasmodium falciparum protein kinase 6 (PK6, PF3D7_1337100) (Q8IDW1 1-305): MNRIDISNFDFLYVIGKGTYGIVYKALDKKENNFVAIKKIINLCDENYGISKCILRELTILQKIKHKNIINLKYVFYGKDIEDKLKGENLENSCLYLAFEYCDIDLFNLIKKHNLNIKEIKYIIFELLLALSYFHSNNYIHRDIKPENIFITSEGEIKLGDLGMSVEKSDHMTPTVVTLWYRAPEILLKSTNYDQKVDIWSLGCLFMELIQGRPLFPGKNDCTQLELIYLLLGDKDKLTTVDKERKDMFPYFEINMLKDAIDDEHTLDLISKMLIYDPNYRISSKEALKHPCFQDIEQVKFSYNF
As to `CN(Cc1ccncc1)C(Cc1ccccc1)C1CCN(Cc2ccc(O)c(Cl)c2)CC1` (stereo not given), the outcome was inactive.

Regarding `Clc1ccccc1CN1CCC(NCc2cccc(-n3ccnc3)c2)CC1`, the result was inactive.

Take `CCN1CCC(N(Cc2ccc(-c3ccc(C(F)(F)F)cc3)cc2)C(=O)Cn2c(CCc3cccc(F)c3F)cc(=O)c3cn(C)nc32)CC1`: the outcome was inactive.

For the compound `CC[C@H]1CN2CCc3cc(OC)c(OC)cc3[C@@H]2C[C@@H]1CC1=NCCc2c1[nH]c1ccc(OCc3ccccc3)cc21`, the outcome was inactive.

`Nc1ncc(-c2ccsc2)c2ccc(-c3cnc[nH]3)cc12`: the outcome was inactive.

Regarding `Cc1c(C)c2c(c(C)c1O)CC[C@@](C)(C(=O)N1CCC(CCN3CCC(c4c[nH]c5ccccc45)CC3)CC1)O2`, the outcome was inactive.

`Cc1ccc(NC(=O)Nc2ccc(Cl)cc2)cc1-c1cccc(C(=O)Nc2ccc(F)cc2)c1`: the outcome was inactive.

Regarding `N#Cc1cc([N+](=O)[O-])ccc1-n1nc(C(N)=O)n(Cc2cccc(F)c2)c1=S`, the outcome was inactive.

On to `Cc1ccccc1C1CCN(C2CCC(NC(=O)c3ccc(-c4cc(C(F)(F)F)nn4C)s3)CC2)CC1` (stereo not given), for which the outcome was inactive.

Turning to `CC1(C)N=C(N)N=C(N)N1OCc1cc2ccccc2cc1CON1C(N)=NC(N)=NC1(C)C`, the outcome was inactive.

With `Cc1cc(N[C@@H](CC(C)C)C(=O)NCc2cccs2)nc(NCCc2ccc(F)cc2)n1`, the outcome was inactive.

On to `O=C(N[C@@H](Cc1ccccc1)[C@H](O)CNC1CCCCC1)c1cc(C2CCCC2)cc(N2CCCC2=O)c1`, for which the outcome was inactive.

Take `O=C(Nc1ccc(Cl)cc1)c1ccc(CN2CCCN(Cc3cccc(O)c3)CC2)cc1`: the outcome was inactive.

For `COc1ccc(N2CCN(CCCCNC(=O)c3ccc(NC(=O)c4cc(C(F)(F)F)cc(C(F)(F)F)c4)cc3)CC2)cc1OC`, the result was inactive.

In the case of `CS(=O)(=O)CCNCc1cc(-c2cc3ncnc(Nc4ccc(OCc5cccc(F)c5)c(Cl)c4)c3s2)cs1`, the outcome was inactive.

As for `OCC1CCN(Cc2cccc(-c3cccc(-c4nc5ccc(C(F)(F)F)cc5[nH]4)c3)c2)CC1`, the result was inactive.

As to `CCN(CCCNc1nc(=S)[nH]c2cc(OC)c(OC)cc12)c1ccccc1`, the result was inactive.

Take `Cc1cc(=O)[nH]c(/N=C(/N)NOCc2ccccc2)n1`: the result was inactive.

Take `O=C(Nc1cccc(-c2ccc(-c3nc4ccccc4[nH]3)cc2)c1)Nc1ccc(F)c(F)c1F`: the result was inactive.

With `CC(C)c1ccc(NS(=O)(=O)c2cccc(C(=O)NC3CCN(CC4CCCCC4)CC3)c2)cc1`, the result was inactive.

Take `CC(C)(C)c1ccc2nc(-c3ccc(/C=C/C(=O)NC4CCN(Cc5ccccc5)CC4)cc3)[nH]c2c1`: the outcome was inactive.

Take `COc1cccc(C=NNc2cc(C)nc3c(OC)cccc23)c1`: the outcome was inactive.

In the case of `O=C(/C=C/c1ccc(Cl)c(Cl)c1)NCCCCCN1CCCC(CNC(=O)Nc2ccc(Oc3ccccc3)cc2)C1` (stereo not given), the outcome was inactive.

Turning to `CC(C)CNCc1cccc(-c2cccc(CN(CCN(C)C)C(=O)NCCc3ccccc3)c2)c1`, the result was inactive.

For the compound `CC(C)(c1ccccc1)c1ccc(O)c(CN2CCOCC2)c1`, the result was inactive.

On to `CC1CCN(C(=O)C(Cc2c[nH]c3ccccc23)NS(=O)(=O)c2ccc(Cl)cc2)CC1` (stereo not given), for which the outcome was inactive.

For the compound `O=C1NC(=O)C(c2ccc(Cl)cc2)=C1Nc1cccc(S(=O)(=O)C(F)(F)F)c1`, the result was inactive.

As for `COc1ccc(N2C(=O)c3c(c4ccccc4n3C)C2c2ccccc2O)cc1` (stereo not given), the result was inactive.

In the case of `CCCCC(=O)Nc1nonc1-c1ccc(OCC)c(OCC)c1`, the outcome was inactive.

Regarding `CN(C(=O)/C=C/c1c(Cl)cccc1Cl)C1CCN(CCCCCNC(=O)/C=C/c2ccc(Cl)c(Cl)c2)CC1`, the outcome was inactive.

In the case of `CCn1c(-c2cc(C)on2)nc2cnc(Oc3ccc(C(=O)N4CC(=O)N(C)C4C(C)(C)C)cc3)cc21` (stereo not given), the result was inactive.

With `COc1cc2nc(N3CCC(CNC(=O)c4ccc(-c5ccc(C(=O)N(C)C)cc5C)cc4)CC3)nc(N3CCN(C)CC3)c2cc1OC`, the result was inactive.

For `Cc1[nH]c(C)c(-c2csc3ccccc23)c(=O)c1Cl`, the outcome was inactive.

Consider `COc1cc2nc(N3CCN(C(=O)c4cccc(I)c4)CC3)nc(N)c2cc1OC`, for which the outcome was inactive.

For `Cc1cc(NC(=O)c2cccs2)ccc1OC1CCN(Cc2ccc(C#N)cc2)CC1`, the result was inactive.

`COc1ccc(NC(=O)c2ccc(-c3nc(-c4cccc(C(F)(F)F)c4)cs3)cc2)cc1N1CCN(C)CC1`: the result was inactive.

As to `CC(C)C[C@@H](CNC[C@H](CC(C)C)NC(=O)OC(C)(C)C)NC(=O)OC(C)(C)C`, the result was inactive.

In the case of `COc1cc(NCC(CN)Cc2ccc3c(c2)OCO3)nc2ccccc12` (stereo not given), the result was inactive.

With `Cc1cc2nc(-c3ccc(SCC(=O)Nc4ccc5c(c4)OCCO5)nc3)[nH]c2cc1C`, the result was inactive.

Regarding `O=C(C=Cc1ccc(Cl)c(Cl)c1)NCCCCCN1CCCC(CCCNC(=O)c2cccs2)C1` (stereo not given), the outcome was inactive.

The target in the next assay is Protein kinase 7 (PK7), Plasmodium falciparum 3D7 (PF3D7_0213400) (UniProt Q7YTF7). The assay can be described thus: inhibition of Plasmodium PK7 catalytic activity – biochemical, TCAMS antimalarial set, Kinase-Glo luminescence (AID 1159587). Conditions: recombinant PfPK7, Kinase-Glo ATP depletion luminescence. (Kinase-Glo reads ATP consumption through a luciferase reaction.)
Sequence of Protein kinase 7 (PK7), Plasmodium falciparum 3D7 (PF3D7_0213400) (Q7YTF7 1-343): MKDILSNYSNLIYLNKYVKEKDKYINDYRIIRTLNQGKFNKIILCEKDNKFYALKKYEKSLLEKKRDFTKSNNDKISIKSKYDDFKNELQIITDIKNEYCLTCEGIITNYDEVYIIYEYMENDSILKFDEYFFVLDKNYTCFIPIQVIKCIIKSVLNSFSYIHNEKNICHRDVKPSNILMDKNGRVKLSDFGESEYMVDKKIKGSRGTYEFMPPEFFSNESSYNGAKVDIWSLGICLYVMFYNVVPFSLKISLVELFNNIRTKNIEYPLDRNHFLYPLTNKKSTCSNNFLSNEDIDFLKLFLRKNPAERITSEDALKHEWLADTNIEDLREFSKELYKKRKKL
For the compound `CN(Cc1ccncc1)C(Cc1ccccc1)C1CCN(Cc2ccc(O)c(Cl)c2)CC1` (stereo not given), the outcome was inactive.

With `Clc1ccccc1CN1CCC(NCc2cccc(-n3ccnc3)c2)CC1`, the result was inactive.

With `CCN1CCC(N(Cc2ccc(-c3ccc(C(F)(F)F)cc3)cc2)C(=O)Cn2c(CCc3cccc(F)c3F)cc(=O)c3cn(C)nc32)CC1`, the result was inactive.

In the case of `CC[C@H]1CN2CCc3cc(OC)c(OC)cc3[C@@H]2C[C@@H]1CC1=NCCc2c1[nH]c1ccc(OCc3ccccc3)cc21`, the outcome was inactive.

`Nc1ncc(-c2ccsc2)c2ccc(-c3cnc[nH]3)cc12`: the result was inactive.

On to `Cc1c(C)c2c(c(C)c1O)CC[C@@](C)(C(=O)N1CCC(CCN3CCC(c4c[nH]c5ccccc45)CC3)CC1)O2`, for which the outcome was inactive.

For `Cc1ccc(NC(=O)Nc2ccc(Cl)cc2)cc1-c1cccc(C(=O)Nc2ccc(F)cc2)c1`, the outcome was inactive.

For the compound `N#Cc1cc([N+](=O)[O-])ccc1-n1nc(C(N)=O)n(Cc2cccc(F)c2)c1=S`, the outcome was inactive.

In the case of `Cc1ccccc1C1CCN(C2CCC(NC(=O)c3ccc(-c4cc(C(F)(F)F)nn4C)s3)CC2)CC1` (stereo not given), the result was inactive.

On to `CC1(C)N=C(N)N=C(N)N1OCc1cc2ccccc2cc1CON1C(N)=NC(N)=NC1(C)C`, for which the result was inactive.

As to `Cc1cc(N[C@@H](CC(C)C)C(=O)NCc2cccs2)nc(NCCc2ccc(F)cc2)n1`, the outcome was inactive.

Consider `O=C(N[C@@H](Cc1ccccc1)[C@H](O)CNC1CCCCC1)c1cc(C2CCCC2)cc(N2CCCC2=O)c1`, for which the result was inactive.

For the compound `O=C(Nc1ccc(Cl)cc1)c1ccc(CN2CCCN(Cc3cccc(O)c3)CC2)cc1`, the result was inactive.

Take `COc1ccc(N2CCN(CCCCNC(=O)c3ccc(NC(=O)c4cc(C(F)(F)F)cc(C(F)(F)F)c4)cc3)CC2)cc1OC`: the outcome was inactive.

`CS(=O)(=O)CCNCc1cc(-c2cc3ncnc(Nc4ccc(OCc5cccc(F)c5)c(Cl)c4)c3s2)cs1`: the result was inactive.

In the case of `OCC1CCN(Cc2cccc(-c3cccc(-c4nc5ccc(C(F)(F)F)cc5[nH]4)c3)c2)CC1`, the result was inactive.

Consider `CCN(CCCNc1nc(=S)[nH]c2cc(OC)c(OC)cc12)c1ccccc1`, for which the outcome was inactive.

With `Cc1cc(=O)[nH]c(/N=C(/N)NOCc2ccccc2)n1`, the outcome was inactive.

For `O=C(Nc1cccc(-c2ccc(-c3nc4ccccc4[nH]3)cc2)c1)Nc1ccc(F)c(F)c1F`, the result was inactive.

With `CC(C)c1ccc(NS(=O)(=O)c2cccc(C(=O)NC3CCN(CC4CCCCC4)CC3)c2)cc1`, the result was inactive.

With `CC(C)(C)c1ccc2nc(-c3ccc(/C=C/C(=O)NC4CCN(Cc5ccccc5)CC4)cc3)[nH]c2c1`, the result was inactive.

For `COc1cccc(C=NNc2cc(C)nc3c(OC)cccc23)c1`, the outcome was inactive.

As for `O=C(/C=C/c1ccc(Cl)c(Cl)c1)NCCCCCN1CCCC(CNC(=O)Nc2ccc(Oc3ccccc3)cc2)C1` (stereo not given), the result was inactive.

For `CC(C)CNCc1cccc(-c2cccc(CN(CCN(C)C)C(=O)NCCc3ccccc3)c2)c1`, the result was inactive.

Regarding `CC(C)(c1ccccc1)c1ccc(O)c(CN2CCOCC2)c1`, the result was inactive.

`CC1CCN(C(=O)C(Cc2c[nH]c3ccccc23)NS(=O)(=O)c2ccc(Cl)cc2)CC1` (stereo not given): the result was inactive.

For the compound `O=C1NC(=O)C(c2ccc(Cl)cc2)=C1Nc1cccc(S(=O)(=O)C(F)(F)F)c1`, the result was inactive.

As to `COc1ccc(N2C(=O)c3c(c4ccccc4n3C)C2c2ccccc2O)cc1` (stereo not given), the result was inactive.

Regarding `CCCCC(=O)Nc1nonc1-c1ccc(OCC)c(OCC)c1`, the result was inactive.

`CN(C(=O)/C=C/c1c(Cl)cccc1Cl)C1CCN(CCCCCNC(=O)/C=C/c2ccc(Cl)c(Cl)c2)CC1`: the outcome was inactive.

Take `CCn1c(-c2cc(C)on2)nc2cnc(Oc3ccc(C(=O)N4CC(=O)N(C)C4C(C)(C)C)cc3)cc21` (stereo not given): the outcome was inactive.

For the compound `COc1cc2nc(N3CCC(CNC(=O)c4ccc(-c5ccc(C(=O)N(C)C)cc5C)cc4)CC3)nc(N3CCN(C)CC3)c2cc1OC`, the result was inactive.

With `Cc1[nH]c(C)c(-c2csc3ccccc23)c(=O)c1Cl`, the result was inactive.

Turning to `COc1cc2nc(N3CCN(C(=O)c4cccc(I)c4)CC3)nc(N)c2cc1OC`, the outcome was inactive.

For the compound `Cc1cc(NC(=O)c2cccs2)ccc1OC1CCN(Cc2ccc(C#N)cc2)CC1`, the outcome was inactive.

For `COc1ccc(NC(=O)c2ccc(-c3nc(-c4cccc(C(F)(F)F)c4)cs3)cc2)cc1N1CCN(C)CC1`, the outcome was inactive.

As for `CC(C)C[C@@H](CNC[C@H](CC(C)C)NC(=O)OC(C)(C)C)NC(=O)OC(C)(C)C`, the result was inactive.

Regarding `COc1cc(NCC(CN)Cc2ccc3c(c2)OCO3)nc2ccccc12` (stereo not given), the outcome was inactive.

As to `Cc1cc2nc(-c3ccc(SCC(=O)Nc4ccc5c(c4)OCCO5)nc3)[nH]c2cc1C`, the result was inactive.

For `O=C(C=Cc1ccc(Cl)c(Cl)c1)NCCCCCN1CCCC(CCCNC(=O)c2cccs2)C1` (stereo not given), the result was inactive.
